The values below come from PubChem BioAssay AID1347056 (Sanford-Burnham Center for Chemical Genomics, 2019).

The structures appear in SMILES notation. “And” between values parts separate entries of the source, which are not always exact repeats. Equal entries are not always repeated. Among all 360,000 compounds or so, about 3,600 (1%) were called active. The sample as a whole holds a higher share of actives than the screen did. Unmarked numbers belong to inactive results.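 The calls were made as follows: active = compounds whose plate-normalised and pattern-corrected inhibition of the luciferase reporter signal at the single screening dose is 50% or more; inactive = the rest.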

A short description of this test: inhibitors of TROY-driven NF-kB signaling, primary screen, Q293 LMP1-TROYcd cells, NF-kB luciferase, uHTS (AID 1347056). Conditions: Q293 LMP1-TROYcd NF-kB luciferase reporter, 4 h; at 10 µM; hits give high values.
For the compound `OCCNCCOc1ccc(Cl)c(Cl)c1`, the inhibition is 10.3%.

For the compound `CN1CCN(c2ccc(NC(=O)c3ccc4c(c3)OCCO4)cc2Cl)CC1`, the inhibition is 22.3%.

Consider `O=C(C1CCC(=O)N(C2CC2)C1)N1CCN(c2ccc(Cl)cc2)CC1` (stereo not given), for which the inhibition was -7.66%.

In the case of `Cc1ccc(S(=O)(=O)N(C)CC(=O)OCC(=O)Nc2ccccc2)cc1`, the inhibition is -10.3%.

Consider `CCOC(=O)C1CCCN(C(=O)Cn2ncc3c(=O)oc4ccc(C)cc4c32)C1` (stereo not given), for which the inhibition is 1.47%.

As to `O=C(N/N=C/c1ccsc1)c1cc(O)cc(O)c1`, the inhibition was -3.65%.

Take `CCN(CC)CCNC(=O)c1ccc(NS(=O)(=O)c2ccc3c(c2)OCCO3)cc1`: the inhibition is 16.6%.

`O=S1(=O)CC(NCc2ccccc2)C(Nc2ccc(Cl)cc2)C1` (stereo not given): the inhibition was 57% (active).

`N#CC1=C(N)Oc2cc(N)ccc2C1c1ccccc1` (stereo not given): the inhibition was 13.9%.

For `COc1cc(/C(=C/c2ccccc2)c2ccccc2)c2c(c1)oc1ccccc12`, the inhibition is 0.46%.

For `CCSc1nsc(NC(=O)Nc2cccc(C(C)=O)c2)n1`, the inhibition was 67.1% (active).

Regarding `CC(=O)c1ccc(S(=O)(=O)NCCC(=O)N2CCN(c3ccccn3)CC2)cc1`, the inhibition was 0.71%.

As to `COC(=O)c1cc(=O)n(-c2c(Cl)cc(C(F)(F)F)cc2Cl)[nH]1`, the inhibition is 6.27%.

Turning to `Cc1noc(C)c1COc1cccc(C(=O)Nc2cccnc2)c1`, the inhibition was 11.8%.

In the case of `COC(=O)c1cc(OC)c(OC)cc1NC(=O)CSc1ccc(C)cc1`, the inhibition was 21.1%.

`Cc1cc(Nc2cccc(C)c2C)n2ncnc2n1`: the inhibition was 3.52%.

As to `CCCCCc1nnc(NC(=O)c2ccc(=O)n(C)n2)s1`, the inhibition was -18.4%.

As to `O=C(Nc1ccccc1)Nc1nnc(COc2ccccc2F)s1`, the inhibition was 53.5% (active).

As to `O=C(N[C@@H](Cc1c[nH]c2ccccc12)C(=O)O)OCC1c2ccccc2-c2ccccc21`, the inhibition was -9.94%.

Consider `Cc1ccccc1CSc1nnc(-c2ccccc2)c(=O)[nH]1`, for which the inhibition is -16.6%.

In the case of `O=C(Cc1ccc(Cl)cc1)NC1CCS(=O)(=O)C1` (stereo not given), the inhibition is 3.91%.

For `COc1ccccc1N(C)S(=O)(=O)c1ccc(Cl)c(C(=O)Nc2ccncc2)c1`, the inhibition was -12.4%.

For `Cc1cc(N)n(-c2ccc(S(=O)(=O)N3CCCC3)cc2[N+](=O)[O-])n1`, the inhibition is 1.51%.

On to `O=C(CCc1[nH]c2ccccc2c1Sc1ccccc1)N(CCO)CCO`, for which the inhibition was 7.74%.

Consider `CCO[C@@H]1OC(C(=O)N2CCOCC2)=C[C@H](C)[C@H]1CCCO`, for which the inhibition is -7.92%.

For the compound `CC(=O)N1CCN(S(=O)(=O)c2cccc(C(=O)NC3CCC(C)CC3)c2)CC1` (stereo not given), the inhibition is 5.64%.

As for `O=c1oc2ccccc2c(=O)c2ccccc12`, the inhibition is 4.31%.

Regarding `c1c2c(cc3sc(N4CCCCC4)nc13)OCCO2`, the inhibition was 72.6% (active).

As for `COc1ccc2c(c1)c(=Cc1ccc(N(C)C)cc1)c1cc(-c3ccccc3)[n+](C)n12`, the inhibition is 69.4% (active).

With `COc1cccc(-c2cc(NC(C)=O)c3ncc(-c4cccc(C(C)=O)c4)n3c2)c1`, the inhibition was 12.8%.

For the compound `CN(Cc1cn(Cc2ccc(C(F)(F)F)cc2)nn1)C1CN(Cc2cn(Cc3ccc(C(F)(F)F)cc3)nn2)S(=O)(=O)C1` (stereo not given), the inhibition is 14.4%.

Take `CSCCNCc1cn(-c2ccc(F)cc2F)nc1-c1ccccc1C`: the inhibition was 1.03%.

Consider `Cn1cc(/C=C/c2nc3ccccc3c(=O)n2-c2cccc([N+](=O)[O-])c2)c2ccccc21`, for which the inhibition is 53.2% (active).

In the case of `Cc1ccccc1NC(=O)C1CCCN(C(=O)NCc2ccccc2)C1` (stereo not given), the inhibition was -8.74%.

Regarding `COc1ccccc1-n1nnnc1S(=O)(=O)Cc1ccc(Cl)cc1`, the inhibition is 68.3% (active).

Regarding `COC(=O)C1=C(C)N=C2SC(C)C(=O)N2C1/C=C/c1ccccc1` (stereo not given), the inhibition is 0.14%.

For the compound `O=C(NCCS(=O)(=O)NCc1ccc(Cl)cc1)c1ccccc1`, the inhibition was 4.3%.

Turning to `CCN1CCN(c2ccc(S(=O)(=O)N3CCCCC3)cc2NC(=O)Cc2c(Cl)cccc2Cl)CC1`, the inhibition is 4.53%.

`CCc1ccc(C(CNc2nc(C(F)(F)F)nc3ccccc23)N(C)C)cc1` (stereo not given): the inhibition was 4.28%.

As to `CN(C)/C=C(\C#N)C(=O)c1cccnc1Oc1ccc(F)cc1F`, the inhibition was -7.14%.

As to `COc1ccc(S(=O)(=O)N2CCC(C(=O)OCC(=O)c3ccccc3)CC2)cc1[N+](=O)[O-]`, the inhibition is -4.41%.

Regarding `CN(C)C(=S)Nc1ccc(Br)cc1Cl`, the inhibition is 2.66%.

For `O=C(Cn1c(NCCO)nc2ccccc21)c1ccc(Cl)cc1Cl`, the inhibition is 22.3%.

`COC(=O)CSc1snnc1-c1ccc(Cl)c(Cl)c1`: the inhibition is -45.5%.

For `O=C(NCCC1CCCCN1S(=O)(=O)c1cccs1)C(=O)Nc1ccc(F)cc1F` (stereo not given), the inhibition is 1.77%.

In the case of `COc1cccc(N2CCN(C(=O)C3CCCN(S(=O)(=O)c4cnc[nH]4)C3)CC2)c1` (stereo not given), the inhibition is -3.43%.

Regarding `Cc1ccc2c(c1)N(CC(=O)N1CCCC(C)C1)C(=O)CO2` (stereo not given), the inhibition is -0.08%.

For the compound `Cc1nc2cc(NC(=O)CSc3nc4c(C)cccc4cc3C#N)ccc2s1`, the inhibition was 4.28%.

As to `CC(=O)Nc1cccc(-c2cc(NC(C)=O)c3ncc(-c4ccccc4)n3c2)c1`, the inhibition is 80.3% (active).

`C[C@H]1CC[C@]2(O[C@@H](CCO)C[C@@H](O)[C@@H]2O)O1`: the inhibition is 80.2% (active).

Turning to `CC(C)Cn1c(N)c(C(=O)NCc2cccs2)c2nc3ccccc3nc21`, the inhibition is 51.3% (active).

Take `COCCN1C(=O)c2oc3c(C)cc(C)cc3c(=O)c2C1c1cccc(O)c1` (stereo not given): the inhibition was 1.51%.

For `CC1(C)SC2C(NC(=O)COc3ccccc3)C(=O)N2C1C(=O)O` (stereo not given), the inhibition was -1.14% and 4.62%.

Take `NC(=O)C[n+]1cccc(C(N)=O)c1`: the inhibition was -13.6%.

On to `Cc1cccc(-n2ncc(Cl)c(Cl)c2=O)c1`, for which the inhibition was 72.5% (active).

On to `COc1cccc(CNc2nc(NCc3cccs3)nc3ccsc23)c1`, for which the inhibition was 57.2% (active).

For `Cc1noc(C)c1C(=O)NC(C)c1ccc2c(c1)OCO2` (stereo not given), the inhibition was 1.6%.

With `CCC1=[N+]([O-])C(C)(/C(C)=N\O)N(O)C1(C)C` (stereo not given), the inhibition was -4.1%.

As for `C=CCn1c(COc2ccccc2F)nnc1SCC(=O)N1CC(=O)Nc2ccccc21`, the inhibition was -21.6%.

As to `O=C1N[C@H](Cc2c[nH]c3ccccc23)COC(=O)[C@H](Cc2ccc(F)cc2)C/C=C\C[C@H]1CC(=O)N(CCO)Cc1ccccc1`, the inhibition is 19%.

In the case of `COc1ccc(OC)c(NC(=O)CN(C)CCOc2ccc(Br)cc2)c1`, the inhibition is 9.37%.

On to `COc1cccc(CCNC(=O)c2cccc(NC(=O)C3=C(C)OCCS3)c2)c1`, for which the inhibition was 13.6%.

Turning to `O=C1C=CC(=O)N1c1ccc(N2CCCCC2)cc1`, the inhibition was -3%.

Turning to `COc1ccc(C(=O)NC(C)CCc2ccccc2)c(OC)c1` (stereo not given), the inhibition is -16.4%.

For the compound `CCn1c(Cc2ccc(OC)cc2)nnc1SCC(=O)Nc1ccc(N2CCOCC2)cc1`, the inhibition is 4.48%.

With `COCCCn1c(-c2cccs2)nc2nc3ccccc3nc21`, the inhibition was 1.22%.

Take `Cc1ccc(C(O)c2ncc(-c3ccccc3F)[nH]2)cc1F` (stereo not given): the inhibition is -21.9%.

Consider `CCOC(=O)C1CCCN(C(=O)c2ccc(C)c(F)c2)CC1` (stereo not given), for which the inhibition was 1.56%.

Take `CC(=O)c1cc2c(cc1NC(=O)Cn1nc(-c3ccc(F)cc3)ccc1=O)OCO2`: the inhibition was -13.6%.

For `O=C(CC1CCCCC1)NCc1ccc(F)cc1`, the inhibition was -30.5%.

`Cc1ccc2nc(-c3ccc(NC(=O)c4cccnc4)cc3)oc2c1`: the inhibition was 50.8% (active).

With `O=C(COC(=O)Cn1[nH]c(=O)c2ccccc2c1=O)Nc1c(Cl)cccc1C(F)(F)F`, the inhibition was -7.36%.

With `CN(Cc1ccc(F)cc1)C(=O)CN1C(=O)c2ccccc2S1(=O)=O`, the inhibition was -51.1%.

In the case of `O=C(Nc1ccc2c(c1)OCCO2)C1CCCC1`, the inhibition was 81.7% (active).

For the compound `Cc1ccc(CSc2nc3[nH]ncc3c(=O)[nH]2)cc1`, the inhibition is -16.1%.

Take `COc1cccc(OCc2cc(/C=N/NC(=O)c3nc(Cl)c(Cl)c(N)c3Cl)ccc2OC)c1`: the inhibition was 11.1%.

As for `COc1cccc(NC(=O)Nc2ccc(F)cc2)c1`, the inhibition was -52.4%.

In the case of `CC(C)c1nc(CNC(=O)CC2C(=O)NCCN2Cc2cccc(F)c2F)cs1` (stereo not given), the inhibition was 4.78%.

In the case of `CC(C)c1ccc(NS(=O)(=O)c2cn(C)c(=O)n(C)c2=O)cc1`, the inhibition was -2.58%.

On to `CCc1ccccc1NC(=O)CN(c1ccc(OC)cc1OC)S(=O)(=O)c1ccccc1[N+](=O)[O-]`, for which the inhibition is 1.82%.

As to `CN1CCN(S(=O)(=O)c2cccc(C(=O)Nc3sccc3C#N)c2)CC1`, the inhibition was -0.51%.

Take `O=C(Cc1coc2ccc3ccccc3c12)NCc1cccs1`: the inhibition is -38.6%.

For the compound `COc1cccc(NC(=O)c2ccc3c(SCC(=O)O)c4c(nc3c2)CCCC4)c1`, the inhibition was -30.4%.

With `COc1cccc(C(=O)OCc2cc(=O)oc3c(C)c(C)ccc23)c1OC`, the inhibition is 54.5% (active).

Consider `O=C(/C=C/NCc1ccc(F)cc1)c1ccccc1`, for which the inhibition is -45.6%.

In the case of `CCOc1ccc(NS(=O)(=O)c2ccc(Cl)c(C(=O)N(C)Cc3cccnc3)c2)cc1`, the inhibition was -2.69%.

Regarding `Cc1cccc(N2CCN(S(=O)(=O)c3ccc(-c4cc(C)no4)s3)CC2C)c1` (stereo not given), the inhibition was -15%.

As to `N#CC(C(=O)c1ccc(S(=O)(=O)N2CCCCCC2)cc1)c1nc2ccccc2[nH]1` (stereo not given), the inhibition is 51.6% (active).

Consider `CC1(C)C/C(=C(/C#N)C(N)=O)CCO1`, for which the inhibition is -13.2%.

Consider `CCC1Oc2ccccc2N(CC(=O)NCCCN2CCN(CC)CC2)C1=O` (stereo not given), for which the inhibition was 1.63%.

The inhibition is the relative decrease from the control value, in per cent.
